Our source for the outcome and AC50 values is PubChem BioAssay (EPA / NIEHS).

Records with an inconclusive call do not appear. Active and inactive are the calls of the source. Rule for the calls: active = hit-call score of the fitted dose curve at least 0.9, where 1 is the maximum; inconclusive = response in the unintended direction; inactive = score below 0.9.

Sequence of PGR (gene 5241) (P06401 whole entry, looked up): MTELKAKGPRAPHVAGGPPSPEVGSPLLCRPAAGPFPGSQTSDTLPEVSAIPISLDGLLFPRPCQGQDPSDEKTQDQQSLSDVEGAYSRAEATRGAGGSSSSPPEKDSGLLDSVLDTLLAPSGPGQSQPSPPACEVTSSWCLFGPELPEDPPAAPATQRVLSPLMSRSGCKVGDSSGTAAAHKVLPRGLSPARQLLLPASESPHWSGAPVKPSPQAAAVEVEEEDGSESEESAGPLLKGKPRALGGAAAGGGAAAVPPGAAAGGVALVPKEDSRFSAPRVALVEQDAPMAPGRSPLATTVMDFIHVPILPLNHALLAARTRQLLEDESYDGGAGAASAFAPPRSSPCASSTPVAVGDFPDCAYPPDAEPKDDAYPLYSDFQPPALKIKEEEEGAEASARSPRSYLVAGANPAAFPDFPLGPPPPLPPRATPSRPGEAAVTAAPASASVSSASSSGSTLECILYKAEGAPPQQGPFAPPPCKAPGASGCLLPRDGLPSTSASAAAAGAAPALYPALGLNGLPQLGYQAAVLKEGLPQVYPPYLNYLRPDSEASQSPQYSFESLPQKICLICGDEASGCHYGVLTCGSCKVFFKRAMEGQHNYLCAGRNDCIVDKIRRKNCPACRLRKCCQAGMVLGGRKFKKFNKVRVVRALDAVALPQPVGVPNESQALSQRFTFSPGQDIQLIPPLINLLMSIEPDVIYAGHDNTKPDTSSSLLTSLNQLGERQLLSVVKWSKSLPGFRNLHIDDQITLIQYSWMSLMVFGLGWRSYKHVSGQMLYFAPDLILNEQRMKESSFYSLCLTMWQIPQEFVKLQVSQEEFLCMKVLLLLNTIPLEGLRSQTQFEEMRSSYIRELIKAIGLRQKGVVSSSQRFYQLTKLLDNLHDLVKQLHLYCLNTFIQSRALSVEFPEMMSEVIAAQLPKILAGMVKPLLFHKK
Sequence of Glucocorticoid receptor (Homo sapiens) (P04150 whole entry, looked up): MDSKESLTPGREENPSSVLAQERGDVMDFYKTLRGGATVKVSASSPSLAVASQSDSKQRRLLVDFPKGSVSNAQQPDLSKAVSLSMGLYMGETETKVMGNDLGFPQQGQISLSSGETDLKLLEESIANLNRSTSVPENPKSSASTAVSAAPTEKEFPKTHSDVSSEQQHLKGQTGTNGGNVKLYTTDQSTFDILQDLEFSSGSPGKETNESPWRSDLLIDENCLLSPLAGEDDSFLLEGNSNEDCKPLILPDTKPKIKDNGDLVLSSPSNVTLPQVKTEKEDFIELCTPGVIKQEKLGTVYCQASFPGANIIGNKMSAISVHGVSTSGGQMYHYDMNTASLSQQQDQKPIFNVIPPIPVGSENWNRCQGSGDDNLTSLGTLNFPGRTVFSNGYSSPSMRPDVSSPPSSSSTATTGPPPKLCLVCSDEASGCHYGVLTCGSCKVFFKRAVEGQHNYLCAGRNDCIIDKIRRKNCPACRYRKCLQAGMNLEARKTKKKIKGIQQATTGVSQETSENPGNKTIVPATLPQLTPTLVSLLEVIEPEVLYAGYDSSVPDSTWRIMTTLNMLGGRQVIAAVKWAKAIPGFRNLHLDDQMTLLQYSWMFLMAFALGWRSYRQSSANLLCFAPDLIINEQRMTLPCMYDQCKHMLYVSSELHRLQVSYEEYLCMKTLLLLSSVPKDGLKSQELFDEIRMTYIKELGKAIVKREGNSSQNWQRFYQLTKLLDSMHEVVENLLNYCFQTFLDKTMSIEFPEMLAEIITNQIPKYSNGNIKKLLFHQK
Sequence of human Serotonin Transporter (SERT), SLC6A4 (gene 6532) (P31645 whole entry, looked up): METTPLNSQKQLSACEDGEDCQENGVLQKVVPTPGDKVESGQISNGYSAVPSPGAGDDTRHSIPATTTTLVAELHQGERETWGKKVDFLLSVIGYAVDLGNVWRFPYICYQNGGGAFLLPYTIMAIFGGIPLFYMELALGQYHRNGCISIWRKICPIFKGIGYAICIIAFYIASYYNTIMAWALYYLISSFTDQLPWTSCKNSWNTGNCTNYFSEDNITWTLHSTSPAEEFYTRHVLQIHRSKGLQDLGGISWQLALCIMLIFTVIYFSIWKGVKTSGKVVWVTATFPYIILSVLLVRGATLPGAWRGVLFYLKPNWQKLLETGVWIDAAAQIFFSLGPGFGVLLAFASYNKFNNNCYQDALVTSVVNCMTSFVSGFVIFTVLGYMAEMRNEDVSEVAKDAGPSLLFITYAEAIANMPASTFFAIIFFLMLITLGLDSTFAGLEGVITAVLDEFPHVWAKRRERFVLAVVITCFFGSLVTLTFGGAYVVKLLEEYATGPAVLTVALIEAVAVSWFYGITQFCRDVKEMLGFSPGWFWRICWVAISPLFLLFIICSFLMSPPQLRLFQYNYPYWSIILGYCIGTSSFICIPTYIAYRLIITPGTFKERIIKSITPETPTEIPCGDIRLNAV
Sequence of Peroxisome proliferator-activated receptor gamma (Homo sapiens) (P37231 whole entry, looked up): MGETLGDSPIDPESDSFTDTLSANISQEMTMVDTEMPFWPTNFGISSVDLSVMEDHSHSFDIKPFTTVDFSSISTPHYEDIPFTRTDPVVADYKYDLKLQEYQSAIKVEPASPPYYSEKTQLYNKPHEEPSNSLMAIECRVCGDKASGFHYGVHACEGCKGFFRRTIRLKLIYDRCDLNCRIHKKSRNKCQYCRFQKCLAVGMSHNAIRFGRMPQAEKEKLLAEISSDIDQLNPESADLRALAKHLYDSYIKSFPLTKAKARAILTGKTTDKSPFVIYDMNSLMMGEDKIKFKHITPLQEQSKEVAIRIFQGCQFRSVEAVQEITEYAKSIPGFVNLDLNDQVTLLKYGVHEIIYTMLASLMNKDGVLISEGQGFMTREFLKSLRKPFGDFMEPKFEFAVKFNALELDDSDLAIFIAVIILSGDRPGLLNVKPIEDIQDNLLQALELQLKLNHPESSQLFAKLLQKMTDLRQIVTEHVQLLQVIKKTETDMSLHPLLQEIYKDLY

The target in the first assay is PGR (gene 5241) (UniProt P06401). As to the kind of experiment: NVS_NR_hPR: NovaScreen (NVS) Nuclear Receptor Binding Assay for human Progestron Receptor (PR) (AID 2283360).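 Note: active means loss of bound radioligand signal versus DMSO baseline.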 In a few lines:
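Cell-free radioligand binding using receptor protein extracted from T47D cells, read by scintillation counting 18 hours after dosing. Loss of signal relative to DMSO baseline indicates displacement; primary screen single concentration 25 uM in duplicate, actives followed in concentration series.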
Regarding `CC[C@H](C)[C@H]1O[C@]2(C=C[C@@H]1C)C[C@@H]1C[C@@H](C/C=C(\C)[C@@H](O[C@H]3C[C@H](OC)[C@@H](O[C@H]4C[C@H](OC)[C@@H](NC)[C@H](C)O4)[C@H](C)O3)[C@@H](C)/C=C/C=C3\CO[C@@H]4[C@H](O)C(C)=C[C@@H](C(=O)O1)[C@]34O)O2`, the call was inactive.

Broadly, the AC50 is the midpoint of the concentration-response curve, whichever way the signal moves. `CCOP(=S)(OCC)Oc1ccc([N+](=O)[O-])cc1`: the AC50 was 14.6 µM (active).

As for `CNC(=O)ON=C(SC)C(=O)N(C)C`, the compound was called inactive.

As to `C=C(C)[C@H]1Cc2c(ccc3c2O[C@@H]2COc4cc(OC)c(OC)cc4[C@@H]2C3=O)O1`, the result was inactive.

`CC(COc1ccc(Oc2ccccc2)cc1)Oc1ccccn1` (stereo not drawn): the result was inactive.

For another assay, the target named is human Thyroid Receptor Alpha (TRa), THRA (gene 7067) (UniProt P10827). As to the kind of experiment: NVS_NR_hTRa_Antagonist: NovaScreen (NVS) Nuclear Receptor Binding Assay for human Thyroid Receptor Alpha Antagonism (TRa) (AID 2283362). In a few lines: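 Extracted protein, cell-free; 1 h incubation after dosing; AlphaLISA chemiluminescence binding readout. DMSO = baseline/neg ctrl; signal loss = activity. Primary: duplicate, 25 uM; secondary: conc. series on actives.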
Sequence of human Thyroid Receptor Alpha (TRa), THRA (gene 7067) (P10827 whole entry, looked up): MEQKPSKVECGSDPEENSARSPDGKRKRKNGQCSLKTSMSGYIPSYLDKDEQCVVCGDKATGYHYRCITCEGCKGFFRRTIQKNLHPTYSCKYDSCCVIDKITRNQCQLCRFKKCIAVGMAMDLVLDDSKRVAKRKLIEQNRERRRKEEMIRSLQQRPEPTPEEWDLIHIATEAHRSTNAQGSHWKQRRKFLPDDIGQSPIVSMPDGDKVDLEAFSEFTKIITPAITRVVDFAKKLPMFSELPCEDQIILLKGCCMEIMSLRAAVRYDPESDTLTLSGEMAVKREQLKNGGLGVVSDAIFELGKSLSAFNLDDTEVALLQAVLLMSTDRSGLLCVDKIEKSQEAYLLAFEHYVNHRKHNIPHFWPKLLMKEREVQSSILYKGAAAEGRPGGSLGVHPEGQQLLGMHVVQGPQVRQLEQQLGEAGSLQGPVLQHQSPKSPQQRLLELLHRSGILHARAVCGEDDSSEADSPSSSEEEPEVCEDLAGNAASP
Consider `CCOP(=S)(OCC)Oc1ccc([N+](=O)[O-])cc1`, for which the compound was classed as inactive.

On to `CNC(=O)ON=C(SC)C(=O)N(C)C`, for which the compound was classed as inactive.

For the compound `C=C(C)[C@H]1Cc2c(ccc3c2O[C@@H]2COc4cc(OC)c(OC)cc4[C@@H]2C3=O)O1`, the call was inactive.

The next assay concerns the target Glucocorticoid receptor (Homo sapiens) (UniProt P04150). Nature of the assay: NVS_NR_hGR: NovaScreen (NVS) Nuclear Receptor Binding Assay for human Glucocorticoid Receptor (GR) (AID 2283363). In a few lines:
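Cell-free radioligand binding with extracted receptor protein, read by filter-based scintillation counting 16 hours after dosing. Loss of specific signal versus DMSO baseline was scored. Primary screen ran in duplicate at 25 uM; actives were followed up in concentration series.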
Turning to `COc1ccc(C(=CC(=O)N2CCOCC2)c2ccc(Cl)cc2)cc1OC`, the AC50 was 13.4 µM (active).

`CCOP(=S)(OCC)Oc1ccc([N+](=O)[O-])cc1`: the AC50 is 6.96 µM (active).

Turning to `C=C(C)[C@H]1Cc2c(ccc3c2O[C@@H]2COc4cc(OC)c(OC)cc4[C@@H]2C3=O)O1`, the AC50 is 0.425 µM (active).

A further assay deals with rat Androgen Receptor (AR), Ar (gene 24208) (UniProt P15207). Nature of the assay: NVS_NR_rAR: NovaScreen (NVS) Nuclear Receptor Binding Assay for rat Androgen Receptor (AR) (AID 2283366). In outline: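 Cell-free radioligand binding on extracts of prostate from testosterone-pretreated rats, read by filter-based scintillation counting 18 h after dosing. Loss of bound signal fitted positively versus DMSO; primary screen in duplicate at 25 uM, actives followed up in concentration series.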
Sequence of rat Androgen Receptor (AR), Ar (gene 24208) (P15207 whole entry, looked up): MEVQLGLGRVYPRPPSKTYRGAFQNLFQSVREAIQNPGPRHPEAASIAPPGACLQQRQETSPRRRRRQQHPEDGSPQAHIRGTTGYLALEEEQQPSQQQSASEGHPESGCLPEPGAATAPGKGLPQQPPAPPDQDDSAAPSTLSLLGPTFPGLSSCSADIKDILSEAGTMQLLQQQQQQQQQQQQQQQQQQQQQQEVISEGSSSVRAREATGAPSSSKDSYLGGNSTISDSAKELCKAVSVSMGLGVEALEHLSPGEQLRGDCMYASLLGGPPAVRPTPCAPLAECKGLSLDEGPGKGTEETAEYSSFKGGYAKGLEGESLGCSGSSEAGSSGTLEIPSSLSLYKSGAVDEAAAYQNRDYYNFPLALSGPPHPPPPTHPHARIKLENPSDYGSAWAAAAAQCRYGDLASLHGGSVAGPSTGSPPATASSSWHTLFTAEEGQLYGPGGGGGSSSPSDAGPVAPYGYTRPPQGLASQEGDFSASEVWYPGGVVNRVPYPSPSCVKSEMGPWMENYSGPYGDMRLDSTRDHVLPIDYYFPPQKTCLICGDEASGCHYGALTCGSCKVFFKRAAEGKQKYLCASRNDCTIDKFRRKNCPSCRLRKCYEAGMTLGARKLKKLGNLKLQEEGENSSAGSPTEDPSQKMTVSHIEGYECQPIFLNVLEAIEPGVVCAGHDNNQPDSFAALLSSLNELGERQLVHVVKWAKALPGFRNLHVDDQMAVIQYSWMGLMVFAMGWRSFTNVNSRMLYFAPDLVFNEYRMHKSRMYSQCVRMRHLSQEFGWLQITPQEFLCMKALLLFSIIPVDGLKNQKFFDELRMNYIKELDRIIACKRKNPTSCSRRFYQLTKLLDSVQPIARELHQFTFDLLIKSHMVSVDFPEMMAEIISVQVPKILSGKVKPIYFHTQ
Turning to `CNC(=O)ON=C(SC)C(=O)N(C)C`, the call was inactive.

Take `CCCCOC(=O)c1ccccc1C(=O)O`: the result was inactive.

On to `C=C(C)[C@H]1Cc2c(ccc3c2O[C@@H]2COc4cc(OC)c(OC)cc4[C@@H]2C3=O)O1`, for which the outcome was inactive.

For `CC(COc1ccc(Oc2ccccc2)cc1)Oc1ccccn1` (stereo not drawn), the compound was called inactive.

Another assay deals with guinea pig Dopamine Transporter (DAT), gene 100714898. As to the kind of experiment: NVS_TR_gDAT: NovaScreen (NVS) Transporter Assay for guinea pig Dopamine Transporter (DAT) (AID 2283369).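 Note: active compounds lower bound radioligand signal relative to DMSO.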 Here is the method:
(§1) NVS_TR_gDAT is a biochemical, single-readout assay that uses extracted gene-proteins from Guinea pig striatal membranes in a tissue-based cell-free assay. Measurements were taken 2 hours after chemical dosing in a 48-well plate.NVS_TR_gDAT is one of one assay component(s) measured or calculated from the NVS_TR_gDAT assay. It is designed to make measurements of radioligand binding, a form of binding reporter, as detected with scintillation counting signals by Filter-based radiodetection technology.Data from the assay component NVS_TR_gDAT was analyzed into 1 assay endpoint. This assay endpoint, NVS_TR_gDAT, was analyzed in the positive analysis fitting direction relative to DMSO as the negative control and baseline of activity. Using a type of binding reporter, loss-of-signal activity can be used to understand changes in the binding as they relate to the gene Slc6a3. Furthermore, this assay endpoint can be referred to as a primary readout, because the performed assay has only produced 1 assay endpoint. To generalize the intended target to other relatable targets, this assay endpoint is annotated to the transporter intended target family, where the subfamily is neurotransmitter transporter.
(§2) Binding assays used specific radioligands (tritiated, iodinated) with non-radioactive competitive displacement ligands in agonist or antagonist protocols (as indicated) and various reference compounds and inhibitors to titrate specific binding to receptors and transporters. Most enzyme assays (CYPs, kinases, phosphatases, proteases, HDACs) used recombinant protein and specific substrates (fluorescence mostly, some colorimetric and radioactive) and inhibitors, followed by a biochemical separation of substrate and product. All assays for the biochemical HTS were initially run in duplicate at a single concentration (10 uM for CYP450 assays and 25 uM for all others). Assay-chemical combinations meeting a pre-defined threshold (e.g., 30% inhibition and other criteria defined below) were then run in singleton concentration-response format with maximum concentration of 20 uM for CYPs and 50 uM for all others. Each assay was run with positive and negative controls, and concurrent controls on every plate. The follow-up (secondary) screen tested active chemical-pairs in concentration series, as well as a few additional assays not tested in the primary screen, some selected negative inactives, and several cases re-run in the concentration series for confirmatory purposes.
Turning to `CCCCOC(=O)c1ccccc1C(=O)O`, the result was inactive.

For `C=C(C)[C@H]1Cc2c(ccc3c2O[C@@H]2COc4cc(OC)c(OC)cc4[C@@H]2C3=O)O1`, the result was inactive.

For the compound `CC(C)=CC1C(C(=O)OCN2C(=O)C3=C(CCCC3)C2=O)C1(C)C` (stereo not drawn), the outcome was inactive.

On to `Nc1c(Cl)cc([N+](=O)[O-])cc1Cl`, for which the call was inactive.

Another assay addresses Peroxisome proliferator-activated receptor gamma (Homo sapiens) (UniProt P37231). As to the kind of experiment: NVS_NR_hPPARg: NovaScreen (NVS) Nuclear Receptor Binding Assay for human Peroxisome Proliferator-activated Receptor gamma (PPARg) (AID 2283370). In a few lines: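 Chemicals were tested first in duplicate at 25 uM, then in concentration series if active. Binding to cell-free PPARg protein was measured by fluorescence polarization after 2 h, with loss of signal scored against DMSO.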
Consider `CCC(=NOC/C=C/Cl)C1=C(O)CC(C2CCOCC2)CC1=O` (stereo not drawn), for which the call was inactive.

Take `CCOP(=S)(OCC)Oc1ccc([N+](=O)[O-])cc1`: the call was inactive.

For the compound `CCc1cccc(CC)c1N(COC)C(=O)CCl`, the AC50 was 21.2 µM (active).

Take `CCCCOC(=O)c1ccccc1C(=O)O`: the outcome was inactive.

Consider `C=C(C)[C@H]1Cc2c(ccc3c2O[C@@H]2COc4cc(OC)c(OC)cc4[C@@H]2C3=O)O1`, for which the call was inactive.

Turning to `CC(COc1ccc(Oc2ccccc2)cc1)Oc1ccccn1` (stereo not drawn), the compound was called inactive.

On to `CCOP(=O)(NC(C)C)Oc1ccc(SC)c(C)c1` (stereo not drawn), for which the call was inactive.

For `Nc1c(Cl)cc([N+](=O)[O-])cc1Cl`, the result was inactive.

For `O=[N+]([O-])c1cc(C(F)(F)F)c(Cl)c([N+](=O)[O-])c1Nc1ncc(C(F)(F)F)cc1Cl`, the AC50 was 0.319 µM (active).

For the compound `CC(=NC#N)N(C)Cc1ccc(Cl)nc1`, the call was inactive.

The next assay concerns the target human Serotonin Transporter (SERT), SLC6A4 (gene 6532) (UniProt P31645). As to the kind of experiment: NVS_TR_hSERT: NovaScreen (NVS) Transporter Assay for human Serotonin Transporter (SERT) (AID 2283372). Here is the method:
as §1, with “NVS_TR_hSERT” for “NVS_TR_gDAT”, “Human platelet” for “Guinea pig striatal”, “1 hour” for “2 hours”, “96-well plate.NVS_TR_hSERT” for “48-well plate.NVS_TR_gDAT”, “NVS_TR_hSERT,” for “NVS_TR_gDAT,”, “SLC6A4.” for “Slc6a3.”
as §2, with “Assay-chemical combinations meeting a pre-defined threshold (e.g., 30% inhibition and other criteria defined below) were then run in singleton concentration-response format with maximum concentration of 20 uM for CYPs and 50 uM for all others.” left out
`COc1ccc(C(=CC(=O)N2CCOCC2)c2ccc(Cl)cc2)cc1OC`: the call was inactive.

As to `CCOP(=S)(OCC)Oc1ccc([N+](=O)[O-])cc1`, the AC50 was 7.25 µM (active).

As to `CC(C)=CC1C(C(=O)OCN2C(=O)C3=C(CCCC3)C2=O)C1(C)C` (stereo not drawn), the outcome was inactive.

For `Nc1c(Cl)cc([N+](=O)[O-])cc1Cl`, the outcome was inactive.
